Experimental data reported in PubChem BioAssay AID1117319 (Southern Research Institute, 2015).
Out of some 260,000 compounds screened, about 1,500 (0.58%) were called active. Another 5% or so got no clear call; they are omitted. A selection follows. Potency and affinity values are given separately. A number with no mark means an inactive call.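 The calls were made as follows: active = inhibition above a set limit at one or more doses, reproduced on every date tested; inconclusive = results disagree between test dates, or hit never tested in dose response; inactive = the rest.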

These compounds were tested against Virion infectivity factor (Human immunodeficiency virus type 1 group M subtype B (isolate BH10)) + Virion infectivity factor (Human immunodeficiency virus type 1 group M subtype B (isolate BRU/LAI)) + Virion infectivity factor (Human immunodeficiency virus type 1 group M subtype B (isolate PCV12)) + Virion infectivity factor (Human immunodeficiency virus type 1 group M subtype B (isolate HXB2)) + DNA dC->dU-editing enzyme APOBEC-3G (Homo sapiens) (UniProt P69720+P69721+P69722+P69723+Q9HC16) (assay: HIV-1 Vif–A3G interaction blockers – biochemical, TR-FRET, GST-Vif 1-94, biotin-A3G peptide, dose response retest, primary screen (AID 1117319;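 also: Vif residues 1-94 fused to GST binding biotinylated APOBEC3G peptide 110-148; 0% = full assay without inhibitor and 100% = GST in place of GST-Vif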)). Settings: TR-FRET GST-Vif / biotin-A3G peptide binding; hits give high values.

Q: How did the inhibition turn out when `O=C(CCNS(=O)(=O)c1ccc(Br)cc1)N1CCN(c2ccccc2O)CC1` was run?
A: 0.32%

Q: With `Cc1ccc(OCCOCCN2CCN(C)CC2)c([N+](=O)[O-])c1` as the compound, how does the inhibition read?
A: 6.13%

Q: `CCOC(=O)C1CCN(c2c(NCc3ccc(C(=O)NC4CCCC4)cc3)c(=O)c2=O)CC1` was tested. Which inhibition did it give?
A: 0.11%

Q: How did the inhibition turn out when `COc1ccc(Cc2c(O)nc(SCC(=O)N3CCCCCC3)[nH]c2=O)cc1` was run?
A: -4.82%

Q: How did the inhibition turn out when `Cc1cccc(NC(=O)/C=C/c2cccs2)n1` was run?
A: 4.61%

Q: With `O=C(/C=C/c1cccs1)Nc1cccc(NC(=O)/C=C/c2cccs2)n1` as the compound, how does the inhibition read?
A: 13.7%

Q: How did the inhibition turn out when `Cc1nn(-c2ccc(Cl)cn2)c2c1C(=O)CC(C)(C)C2Br` (stereo unspecified) was run?
A: -0.39%

Q: With `CO[C@@]12[C@@H]3N[C@@H]3CN1C1=C(C(=O)C(N)=C(C)C1=O)[C@@H]2COC(N)=O` as the compound, how does the inhibition read?
A: 5.83%

Q: Which inhibition does the source give for `[O-][n+]1c2ccc3nonc3c2nn1-c1ccccc1Cl` here?
A: -0.31%

Q: Which inhibition does the source give for `O=C(CSc1ccc(-c2ccccn2)nn1)Nc1nccs1` here?
A: -5.9%

Q: Which inhibition does the source give for `CCOCCCNC(=O)c1cccc(NC(=O)C2=C(C)OCCS2)c1` here?
A: -0.24%

Q: Which inhibition does the source give for `COc1cc(CC(=O)OCC(=O)Nc2ccc([N+](=O)[O-])cc2)cc(OC)c1OC` here?
A: 31.8%

Q: For `COc1ccc([N+](=O)[O-])cc1NC(=O)COC(=O)Cc1cc(OC)c(OC)c(OC)c1`, which inhibition is on record?
A: -5.64%

Q: With `Cc1csc(SCC(=O)NC2CCS(=O)(=O)C2)n1` (stereo unspecified) as the compound, how does the inhibition read?
A: -3.32%

Q: For `COc1cccc(NC(=O)CN2C(=O)COc3ccc(S(=O)(=O)N4CCOCC4)cc32)c1`, which inhibition is on record?
A: 0%

Q: For `CCOC(=O)c1cccc(NC(=O)c2ccc(-n3cnnn3)cc2)c1`, which inhibition is on record?
A: -5.14%

Q: With `CC(=O)c1ccc(NC(=O)c2ccc(-n3cnnn3)cc2)cc1` as the compound, how does the inhibition read?
A: -12.9%

Q: How did the inhibition turn out when `COc1ccc(NC(=O)CCc2ccccc2)cc1S(=O)(=O)N1CCCCC1` was run?
A: 2.14%

Q: With `O=C(Nc1nc2ccccc2s1)c1ccc2c(c1)S(=O)(=O)c1ccccc1C2=O` as the compound, how does the inhibition read?
A: 28.5%

Q: `O=C(c1ccc(Br)o1)N1CCN(C/C=C/c2ccccc2)CC1` was tested. Which inhibition did it give?
A: 2.12%

Q: Which inhibition does the source give for `C/C(=N\NC(=S)NCc1ccccc1)c1ccc(C(C)(C)C)cc1` here?
A: 9.19%

Q: `C/C(CCC(=O)O)=N/Nc1ccc([N+](=O)[O-])cc1[N+](=O)[O-]` was tested. Which inhibition did it give?
A: 5.85%

Q: Which inhibition does the source give for `CC(C)NC1=C(Cl)C(=O)c2ccccc2C1=O` here?
A: 2.61%

Q: How did the inhibition turn out when `CN1CCN(C2=C(NS(=O)(=O)c3ccccc3)C(=O)c3ccccc3C2=O)CC1` was run?
A: -3.21%

Q: `NC(=O)C1CCN(C2=C(NS(=O)(=O)c3ccc(Cl)cc3)C(=O)c3ccccc3C2=O)CC1` was tested. Which inhibition did it give?
A: 10.6%

Q: Which inhibition does the source give for `O=C1C(Cl)=C(NCCCN2CCOCC2)C(=O)c2ccccc21` here?
A: 3.39%

Q: For `CN1CCN(C2=C(Cl)C(=O)N(Cc3ccccc3)C2=O)CC1`, which inhibition is on record?
A: 14.1%

Q: `NC(=O)C1CCN(C2OC(=O)c3ccccc32)CC1` (stereo unspecified) was tested. Which inhibition did it give?
A: -1.56%

Q: Which inhibition does the source give for `COc1ccc(OC)c(NC(=O)CNC(=O)Cn2c(C)cc3ccccc3c2=O)c1` here?
A: 7.41%

Q: Which inhibition does the source give for `O=C(c1ccco1)N1CCN(C(=O)C2Cc3ccccc3CN2S(=O)(=O)c2ccc(F)cc2)CC1` (stereo unspecified) here?
A: -4.72%

Q: How did the inhibition turn out when `CN(Cc1cccc2cnccc12)C(=O)c1cc(COc2ccc(F)cc2F)on1` was run?
A: -7.76%

Q: Which inhibition does the source give for `COc1cccc(CN2CCN(Cc3cccc4c3OCO4)CC2CCO)c1` (stereo unspecified) here?
A: -2.33%

Q: With `CCOC(=O)C(C(=O)NCc1ccc(F)cc1)c1ncc(C(F)(F)F)cc1Cl` (stereo unspecified) as the compound, how does the inhibition read?
A: 5.68%

Q: How did the inhibition turn out when `Nc1ncnc(Nc2cc(C(F)(F)F)cc(C(F)(F)F)c2)n1` was run?
A: 11%

Q: `COc1ccc(C(=O)N/C(=C/c2cccnc2)C(=O)N2CCCCCC2)cc1OC` was tested. Which inhibition did it give?
A: 2.36%

Q: How did the inhibition turn out when `COc1ccccc1C(=O)N/C(=C\c1ccc(Br)cc1)C(=O)NCCC(=O)O` was run?
A: -1.86%

Q: `Cc1oc(/N=C/c2ccccc2O)c(C#N)c1C` was tested. Which inhibition did it give?
A: 6.98%

Q: For `Cc1oc(/N=C/c2ccc(O)cc2O)c(C#N)c1C`, which inhibition is on record?
A: -3.01%

Q: `Clc1cccc(C2=NOC(c3nnc(-c4ccccc4)o3)C2)c1` (stereo unspecified) was tested. Which inhibition did it give?
A: -9.96%

Q: For `Cc1cc(C)c(OCCNC(=O)c2ccccc2Sc2ccccc2C#N)c(C)c1`, which inhibition is on record?
A: -2.47%

Q: `CC(=O)Oc1ccc(N2C(=O)C3C4C=CC(O4)C3C2=O)cc1` (stereo unspecified) was tested. Which inhibition did it give?
A: -0.5%

Q: For `CCOC(=O)C1CCN(C(=O)c2ccc3c(SCC(=O)O)c4c(nc3c2)CCCC4)CC1`, which inhibition is on record?
A: -8.86%

Q: With `CCC(C)NC(=O)c1ccc2c(SCC(=O)O)c3c(nc2c1)CCCC3` (stereo unspecified) as the compound, how does the inhibition read?
A: 7.55%

Q: How did the inhibition turn out when `CCCN(C(=O)c1ccc2c(SCC(=O)O)c3c(nc2c1)CCC3)c1cccc(C)c1` was run?
A: 18.7%

Q: `O=C(O)CSc1c2c(nc3cc(C(=O)N4CCCC4)ccc13)CCCC2` was tested. Which inhibition did it give?
A: 4.71%

Q: For `COc1cccc(/C=C2\SC(=S)N(CC(=O)N(C)C3CCS(=O)(=O)C3)C2=O)c1` (stereo unspecified), which inhibition is on record?
A: 3.59%
